# Compound activity from PubChem BioAssay.
# Compounds with a hit are over-represented: about 4.1% of the library has one in this group of screens.
# NSD2 inh: inhibitors of human histone methyltransferase NSD2. O96028. NSD2 peptide methylation, AlphaScreen, 120 min. inhibition, % at 12.5 µM. 310,000 tested, 0.54% active; in the data active = inhibition above about 50%
# Casp6 inh: inhibitors of human caspase-6 | P55212 | purified caspase-6, Z-VEID-R110 cleavage fluorescence | inhibition, % at 12.5 µM | 350,000 tested, 0.53% active;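 active = mean inhibition across replicates at least about 35%, with every replicate also reaching that limit, limit read from the data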;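 note: 0% = median of neutral control wells and 100% = no fluorescence left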
# Target sequence (P55212 24-179 limits assumed): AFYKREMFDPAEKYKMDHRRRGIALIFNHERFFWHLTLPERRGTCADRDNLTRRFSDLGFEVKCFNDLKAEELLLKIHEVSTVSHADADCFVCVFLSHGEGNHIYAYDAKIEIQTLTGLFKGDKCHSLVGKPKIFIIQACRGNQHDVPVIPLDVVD
# Target sequence (P55212 194-293 limits assumed): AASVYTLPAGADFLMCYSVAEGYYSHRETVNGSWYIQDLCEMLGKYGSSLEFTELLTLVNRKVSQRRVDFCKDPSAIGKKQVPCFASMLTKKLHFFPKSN
# PglD inh: blocks C. jejuni PglD acetyltransferase activity; purified PglD enzyme, DTNB colorimetric CoA detection; inhibition, % at 12.5 µM; 360,000 tested, 0.098% active; in the data active = inhibition above about 16%, passing the limit was not always enough
# ALR H2O2 inh: inhibitors of human sulfhydryl oxidase ALR. P55789. purified ALR, DTT oxidation, H2O2 HRP-luminol luminescence. inhibition, % (concentration not given with the values). 290,000 tested, 3.8% active. AID 485317;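 active = mean replicate inhibition above about 79%, with every replicate also reaching it, limit read from the data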
# Target sequence (P55789 whole entry, looked up): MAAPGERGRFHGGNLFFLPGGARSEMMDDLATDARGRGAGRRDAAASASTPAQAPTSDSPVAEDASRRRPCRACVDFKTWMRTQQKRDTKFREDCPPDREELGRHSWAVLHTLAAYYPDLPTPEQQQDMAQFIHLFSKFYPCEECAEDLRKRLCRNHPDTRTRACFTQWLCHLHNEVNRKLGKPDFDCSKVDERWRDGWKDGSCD
# F508del corr: correctors of CFTR F508del function in bronchial epithelial cells; CFBE cells, YFP halide quenching; stimulated with forskolin plus potentiator P3; % fluorescence drop versus neutral controls; activity (quench increase), % at 7.58 µM; 350,000 tested, 0.36% active; AID 720511;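 active = mean added fluorescence quench of at least 8% versus neutral control, with both replicates also reaching 8%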;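 note: cells transiently co-express mutant CFTR-F508del with the halide-sensitive YFP; corrector assay measuring rescue of mutant channel to the surface after 24 h compound exposure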
# Env fusion inh: HIV envelope-mediated fusion inhibition; HeLa-JRFL Env/CEM21 cell fusion, luciferase; inhibition, % at 12.3 µM; 360,000 tested, 1.1% active;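 active = mean replicate inhibition score of at least 50 and every replicate individually at or above 50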;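 note: 0% = plate neutral controls and 100% = maraviroc near 300 nM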
# Starred values were filed as active, the others as inactive; · = no result given; [ ] = remark or other dose.
SMILES,NSD2 inh,Casp6 inh,PglD inh,ALR H2O2 inh,F508del corr,Env fusion inh
COc1ccc(NC2CCCN(C(=O)CCCn3cncn3)C2)cc1OC (stereo not given),-3.6,3.3,3.4,93.9*,-0.7,4.8
O=C(Nc1ccc(OC(F)F)cc1)Nc1cccc(C(F)(F)F)c1,-4.0,·,-7.6,2.2,·,74.9*
COc1ccc2c(c1)c(C(=O)N/N=C/c1ccc(O)c(O)c1)c(C)n2C,33.1,·,·,99.5*,·,-50.6
CC1Cc2nc(SCC(=O)Nc3ccc(F)cc3F)n(C)c(=O)c2S1 (stereo not given),-0.6,·,3.9,98.5*,·,5.6
O=C(C[C@@H]1C[C@@H]2c3cc(NC(=O)c4cccnc4)ccc3O[C@@H]2[C@H](CO)O1)NCC(F)(F)F,·,-1.2,3.6,·,-4.4,-19.2[16.7 µM]
CCOc1ccc(NC(=O)N(CCN2CCOCC2)Cc2ccc3c(c2)CCCN3CC)cc1,19.3,·,-3.3,99.5*,·,·
CCCCNC(=S)N/N=C/C1=CCC2CC1C2(C)C (stereo not given),-3.1,·,0.0,-1.3,·,84.4*
C[C@@H]1CN([C@@H](C)CO)C(=O)c2cc(NC(=O)c3ccncc3)ccc2O[C@@H](C)CCCCO[C@@H]1CN(C)S(=O)(=O)c1cn(C)cn1,·,2.8,-1.4,·,-1.2,19.9[16.7 µM]
CO[C@H]1O[C@H](CO)[C@@H](OC(=O)Nc2ccccc2)[C@H](OC(=O)Nc2ccccc2)[C@H]1OC(=O)Nc1ccccc1,·,-0.5,6.8,·,-2.8,11.5[16.7 µM]
Cc1ccc(-n2c(N)c(C(=O)N3CCN(C)CC3)sc2=S)cc1,6.4,·,-0.1,3.2,·,-19.6
CCn1cnc2sc(C(=O)N3CCN(c4ccc(OC)cc4)CC3)c(C)c2c1=O,·,·,8.0,80.8*,·,-3.6
CC1CCN(C(=O)N2c3ccccc3Sc3ccccc32)CC1,-4.7,·,-3.4,88.6*,·,·
C[C@H](CO)N1C[C@H](C)[C@@H](CN(C)C(=O)c2ccc3c(c2)OCO3)Oc2cc(-c3cncnc3)ccc2S1(=O)=O,·,-0.6,-3.2,·,4.7,8.8[16.7 µM]
Fc1ccc(-n2c(-c3ccco3)n[nH]c2=S)cc1,2.9,-1.2,-3.8,65.4,4.0,2.2
COc1ccc(N2C(S)=C(C#N)C(=O)NC2c2ccc(OC)c(OC)c2)cc1 (stereo not given),-1.8,4.9,·,14.9,-1.3,4.0
Fc1ccc(NCc2nnc3n2CCCCC3)cc1,-6.2,2.2,·,19.5,-0.1,12.7
Cn1cnc([N+](=O)[O-])c1S(=O)(=O)Nc1ccccc1,3.9,42.3*,-1.9,·,-0.8,25.8
COc1ccccc1-c1ccc([C@@H]2[C@H](CO)N(C(=O)C3CC3)C23CN(C(C)=O)C3)cc1,·,-0.6,·,·,0.5,·
Cc1ccccc1OCC(=O)Nc1ccncc1,-4.0,-1.7,-3.6,99.1*,0.5,-12.1
COc1ccc(-[n+]2c(C)cc(/C=C3\Sc4ccccc4N3C)cc2C)cc1,-6.2,-7.0,·,94.9*,-6.4,33.7
O=C(NC1CCS(=O)(=O)C1)/C(=C\c1ccccc1)NC(=O)c1ccccc1 (stereo not given),-1.3,·,·,10.9,·,19.8
O=C(N/N=C\c1ccc([N+](=O)[O-])s1)c1cncc(Br)c1,47.8,1.7,7.6,-47.9,3.1,103.8*
c1ccc2c(c1)OCC(c1csc3ncnc(N4CCOCC4)c13)O2 (stereo not given),-6.7,·,·,-6.0,·,69.6*
O=C(C[C@H]1C=C[C@H](NC(=O)NC2CCCCC2)[C@H](CO)O1)NCc1ccc(F)cc1,·,-5.8,1.2,·,0.1,-14.3[16.7 µM]
Cn1c(=S)[nH]c2ccccc21,0.8,·,-0.3,84.3*,·,-263.0
SMILES,NSD2 inh,Casp6 inh,PglD inh,ALR H2O2 inh,F508del corr,Env fusion inh
COc1ccc2sc(N(CCCN(C)C)C(=O)c3ccc(S(=O)(=O)N4CCc5ccccc5C4)cc3)nc2c1,·,-1.5,-3.4,-4.6,-9.6,102.4*
O=C(COc1ccccc1)N1CCN=C1SCc1cccnc1,·,·,9.6,99.7*,·,·
CN(C)CCCNC(=O)[C@H]1[C@H](CO)[C@H]2Cn3c(ccc(-c4ccc(F)cc4)c3=O)[C@@H]1N2C,·,·,0.1,·,-2.6,·
O=C(COc1ncnc2ccccc12)c1ccc2c(c1)OCCO2,-3.1,·,·,-2.6,·,·
Cc1ccc(C2CC2c2n[nH]c(=S)n2-c2ccc(C)cc2)cc1 (stereo not given),3.2,6.2,-4.8,36.3,0.0,·
CCOC(=O)c1c(NC(=O)CSc2nnc(CNc3ccc(OC)cc3)n2C)sc(C)c1C,-1.3,·,·,8.5,·,27.1*
O=C(CSc1ccc(-c2ccccc2)nn1)Nc1ccc2c(c1)OCCO2,-0.2,-6.2,·,-16.3,0.3,-27.6
O=C(C[C@H]1C=C[C@H](NS(=O)(=O)c2ccccc2)[C@@H](CO)O1)NCc1ccccc1F,·,1.5,2.7,·,-1.5,14.4[16.7 µM]
CCOC(=O)N1CCC(C(=O)Nc2ccc(OCC)cc2)CC1,·,-2.2,-3.8,·,9.8*,11.6
O=C(C[C@@H]1CC[C@H]2[C@@H](COC[C@@H](O)CN2CCc2ccccc2)O1)NCc1ccc(F)cc1,·,-0.2,4.6,·,-0.2,·
C/C=C/c1cnc2c(c1)C(=O)N([C@@H](C)CO)C[C@@H](C)[C@@H](CN(C)Cc1cccc(C(=O)O)c1)O2,·,·,·,·,-4.7,·
O=C(CC(=O)N/N=C/c1ccc(O)cc1)N/N=C/c1ccc(O)cc1,0.9,-2.0,6.2,98.9*,-4.5,1.9
COc1ccc(CN(C)C[C@H]2OCCCC[C@@H](C)Oc3ccc(NS(=O)(=O)c4cn(C)cn4)cc3C(=O)N([C@@H](C)CO)C[C@H]2C)cc1,·,0.9,0.3,·,-1.0,4.4[16.7 µM]
Cc1cc(C)c(-c2csc(NC(=O)/C=C/c3cccs3)n2)c(C)c1,-1.0,·,-14.2,-10.2,·,62.5*
C[C@@H]1CN([C@@H](C)CO)C(=O)c2cccc(NC(=O)CCCCCC(=O)Nc3ccccc3N)c2O[C@@H]1CN(C)S(C)(=O)=O,·,-3.3,·,·,-2.3,·
O=C(C[C@H]1C=C[C@H](NC(=O)c2ccc(F)cc2)[C@@H](CO)O1)NCCc1ccncc1,·,1.2,-0.9,·,0.4,-11.7[16.7 µM]
O=C(C1CCN(S(=O)(=O)c2cccc3cccnc23)CC1)N1CCCCC1,·,-1.1,1.0,-3.1,0.0,8.8
COc1ccc(Cl)cc1NC(=O)CSc1nc2sccc2c(=O)[nH]1,15.7,-1.8,·,2.3,1.5,-3.4
O=C1c2cccc3cccc(c23)C(=O)N1CCCc1n[nH]c(=S)n1-c1ccccc1,3.4,2.1,·,91.9*,0.6,-13.1
Cc1cc(NC(=O)CSc2ccc3ccccc3c2)no1,0.3,·,·,98.8*,·,·
O=C(C1CCCCC1)N1CC2(C1)[C@H](c1ccccc1)[C@H](CO)N2C(=O)NC1CCCC1,·,1.4,·,·,2.0,·
CC(C)(C)n1nc(Cc2cccc3ccccc23)c2c(N)ncnc21,·,-2.4,5.3,-11.9,-1.9,82.1*
Nc1ccc(O)c2c1C(=O)c1ccccc1C2=O,·,12.8,-3.8,-11.7,-2.0,·
C[C@@H]1CCCCO[C@@H](CN(C)S(=O)(=O)c2ccc(Cl)cc2)[C@H](C)CN([C@@H](C)CO)C(=O)c2cc(NS(=O)(=O)c3ccccc3)ccc2O1,·,0.1,·,·,4.2,·
O=c1[nH]c(CN2CCN(c3ccc(O)cc3)CC2)nc2scc(-c3ccc(Cl)cc3)c12,-2.4,1.2,·,30.3,13.1*,-49.0
